Measured values published in PubChem BioAssay (NCI).
Where “and” joins values, the source holds several entries; their conditions need not be identical. Equal entries are not always repeated. Compounds without any hit were thinned out: in the full panel of roughly 79,000, 15% have a hit. More than one record can exist for a structure, and the calls need not agree. Calls of active or inactive are those of the source. Rule as the data show it: active = growth inhibition above about 70%; inactive = the rest.

How the values were obtained:
[1] = NCI Yeast Anticancer Drug Screen. Data for the wt1 strain (AID 149);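 also: 0% = growth of vehicle-treated wt1 cultures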; conditions: S. cerevisiae wt1 strain (SPY 50644) growth inhibition, stronger effect = higher value
Procedure, shortened: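 The wt1 strain was treated with compounds, and growth was compared with vehicle-treated cultures to give inhibition.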

[2] = NCI Yeast Anticancer Drug Screen. Data for the rad50EPP+ strain (AID 151);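 also: 0% = growth of vehicle-treated control cultures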; conditions: S. cerevisiae rad50 mutant strain, stronger effect = higher value
Procedure, shortened: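 Yeast strain carrying rad50 alteration (rad50EPP+) exposed to compounds; growth inhibition measured relative to vehicle-treated controls.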

[3] = NCI Yeast Anticancer Drug Screen. Data for the mgt1 strain (AID 153); conditions: S. cerevisiae mgt1 mutant growth inhibition, stronger effect = higher value
Procedure, shortened: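 Yeast mgt1 strain (DNA repair/cell-cycle alteration panel) exposed to compounds; growth inhibition measured relative to vehicle-treated controls.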

[4] = NCI Yeast Anticancer Drug Screen. Data for the rad50 strain (AID 155);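 also: 0% = growth of vehicle-only cultures of the same strain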; conditions: S. cerevisiae rad50 strain growth inhibition, stronger effect = higher value
Procedure, shortened: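 Cells are treated with compound, grown, and their growth is then scored against vehicle-only cultures of the same repair-deficient yeast strain.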

[5] = NCI Yeast Anticancer Drug Screen. Data for the mec2-1 strain (AID 157); conditions: S. cerevisiae mec2-1 strain, stronger effect = higher value
Procedure, shortened: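 mec2-1 yeast strain, carrying an alteration in DNA damage repair or cell cycle control, was exposed to compounds; growth inhibition was measured relative to vehicle-treated controls.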

[6] = NCI Yeast Anticancer Drug Screen. Data for the rad14 strain (AID 159);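 also: 0% = growth of vehicle-treated control cultures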; conditions: S. cerevisiae rad14 strain growth inhibition, stronger effect = higher value
Procedure, shortened: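 Readout: yeast growth inhibition, referenced to vehicle-only cultures. Strain bears a defined alteration in DNA damage repair.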

[7] = NCI Yeast Anticancer Drug Screen. Data for the sgs1 mgt1 strain (AID 161);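 also: 0% = growth of cultures given vehicle only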; conditions: S. cerevisiae sgs1 mgt1 strain, stronger effect = higher value
Procedure, shortened: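 Compounds are added to genetically altered yeast, and growth is compared with cultures given vehicle alone to give percent inhibition.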

[8] = NCI Yeast Anticancer Drug Screen. Data for the CLN2oe strain (AID 163);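 also: 0% = growth of vehicle-only control cultures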; conditions: S. cerevisiae CLN2oe strain, stronger effect = higher value
Procedure, shortened: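 Yeast cells carrying a defined cell-cycle control alteration were exposed to test compounds. Growth inhibition was scored against vehicle-treated control cultures.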

[9] = NCI Yeast Anticancer Drug Screen. Data for the cln2 rad14 strain (AID 165);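 also: 0% = growth equal to vehicle treated cultures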; conditions: S. cerevisiae cln2 rad14 strain, stronger effect = higher value
Procedure, shortened: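 Yeast carrying cln2 and rad14 alterations (cell cycle control and DNA damage repair) were exposed to compounds. Growth inhibition was measured against vehicle-treated controls.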

[10] = NCI Yeast Anticancer Drug Screen. Data for the bub3 strain (AID 167); conditions: S. cerevisiae bub3 mutant strain, stronger effect = higher value
Procedure, shortened: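 Part of a panel of yeast mutants defective in DNA damage repair or cell cycle regulation. Each strain is grown with compound, and inhibition is calculated relative to solvent-treated cultures.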

[11] = NCI Yeast Anticancer Drug Screen. Data for the wt2 strain (AID 169);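 also: 0% = growth of vehicle-treated yeast cultures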; conditions: S. cerevisiae wt2 strain growth inhibition, stronger effect = higher value
Procedure, shortened: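 Yeast cells were exposed to test compounds, and growth inhibition was measured relative to vehicle-treated controls.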

[12] = NCI Yeast Anticancer Drug Screen. Data for the mlh1 strain (AID 171);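 also: 0% = growth of vehicle-treated control cultures of the same strain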; conditions: S. cerevisiae mlh1 strain growth inhibition, stronger effect = higher value
Procedure, shortened: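 Yeast carrying a defined genetic alteration in DNA damage repair or cell cycle control were exposed to test compounds. Growth inhibition was measured relative to vehicle-treated controls.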

[13] = NCI Yeast Anticancer Drug Screen. Data for the mlh1 rad18 strain (AID 175); conditions: S. cerevisiae mlh1 rad18 strain growth inhibition, stronger effect = higher value
Procedure, shortened: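 Growth inhibition of the yeast strain was measured after compound exposure and expressed relative to vehicle-treated controls. The strain carries defined defects in DNA damage repair.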

[14] = NCI Yeast Anticancer Drug Screen. Data for the rad18 strain (AID 177); conditions: S. cerevisiae rad18 mutant growth inhibition, stronger effect = higher value
Procedure, shortened: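 Yeast carrying a defined DNA damage repair alteration were exposed to compounds. Growth inhibition was expressed relative to vehicle-treated controls.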

[15] = NCI Yeast Anticancer Drug Screen. Data for the rad52 strain (AID 147);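 also: 0% = growth of vehicle-treated control cultures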; conditions: S. cerevisiae rad52 mutant growth inhibition, stronger effect = higher value
Procedure, shortened: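 Yeast strain carrying a DNA damage repair alteration was exposed to test compounds. Growth inhibition was measured relative to vehicle-treated controls.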

[16] = NCI Yeast Anticancer Drug Screen. Data for the sgs1 strain (AID 173);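 also: 0% = growth of vehicle-only control cultures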; conditions: S. cerevisiae sgs1 mutant, stronger effect = higher value
Procedure, shortened: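 Yeast mutant strains carrying defined defects in DNA damage repair or cell cycle control were exposed to test compounds. Growth inhibition was scored against vehicle-treated controls.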

[17] = at 5.0 µM (retest, dose inferred, filed as 0.5)
[18] = at 50.0 µM (retest, dose inferred, filed as 5.0)

Measured: growth inhibition

BrCC[N+]12CC[N+](CCBr)(CC1)C2
active: [1]; at 33.0 µM 82% | [1]; at 100.0 µM 94% | [2]; at 33.0 µM 81% | [2]; at 100.0 µM 92% | [3]; at 33.0 µM 88% | [3]; at 100.0 µM 96% | [4]; at 33.0 µM 87% | [4]; [18] 94% and 89% | [4]; at 50.0 µM 86.7% and 86.5% | [4]; at 100.0 µM 93% | [5]; at 33.0 µM 87% | [5]; [18] 98% and 94% | [5]; at 50.0 µM 92.2% and 89.9% | [5]; at 100.0 µM 95% | [6]; at 33.0 µM 93% | [6]; at 100.0 µM 94% | [7]; [18] 90% and 93% | [7]; at 50.0 µM 89.2% | [8]; at 33.0 µM 78% | [8]; at 100.0 µM 89% | [9]; at 50.0 µM 84.9% and 85.5% | [10]; at 33.0 µM 89% | [10]; [18] 92% and 95% | [10]; at 50.0 µM 86.7% and 87% | [10]; at 100.0 µM 95% | [11]; at 33.0 µM 86% | [11]; at 100.0 µM 95% | [12]; at 33.0 µM 88% | [12]; at 100.0 µM 96% | [13]; [18] 95% and 90% | [13]; at 50.0 µM 90.6% and 86.9% | [14]; at 33.0 µM 89% | [14]; at 100.0 µM 95%
inactive: [1]; at 1.2 µM 1% | [1]; at 3.7 µM 6% | [1]; at 11.0 µM 14% | [2]; at 1.2 µM 9% | [2]; at 3.7 µM 14% | [2]; at 11.0 µM 12% | [3]; at 1.2 µM 12% | [3]; at 3.7 µM -2% | [3]; at 11.0 µM 42% | [4]; at 1.2 µM 14% | [4]; at 3.7 µM 20% | [4]; [17] 40% and 27% | [4]; at 11.0 µM 55% | [5]; at 1.2 µM -4% | [5]; at 3.7 µM 5% | [5]; [17] 43% and 1% | [5]; at 11.0 µM 29% | [6]; at 1.2 µM -13% | [6]; at 3.7 µM -16% | [6]; at 11.0 µM 56% | [7]; [17] 46% and -15% | [8]; at 1.2 µM 1% | [8]; at 3.7 µM -9% | [8]; at 11.0 µM 2% | [9]; [17] 35% and 23% | [10]; at 1.2 µM -5% | [10]; at 3.7 µM -1% | [10]; [17] 34% and -12% | [10]; at 11.0 µM 36% | [11]; at 1.2 µM -33% | [11]; at 3.7 µM -18% | [11]; at 11.0 µM 4% | [12]; at 1.2 µM 12% | [12]; at 3.7 µM -2% | [12]; at 11.0 µM 42% | [13]; [17] 64% and 42% | [14]; at 1.2 µM 10% | [14]; at 3.7 µM 25% | [14]; at 11.0 µM 53%
92% (active) and 65% (inactive): [9]; [18]

NCCc1ccc(OCc2ccccc2)c(OCc2ccccc2)c1
inactive: [15]; at 1.2 µM -8% | [15]; at 3.7 µM -5% | [15]; at 11.0 µM -6% | [2]; at 1.2 µM -15% | [2]; at 3.7 µM -9% | [2]; at 11.0 µM -19% | [2]; at 33.0 µM 11% | [3]; at 1.2 µM 2% | [3]; at 3.7 µM 13% | [3]; at 11.0 µM 56% | [4]; at 1.2 µM 16% | [4]; at 3.7 µM 17% | [4]; [17] 43% | [4]; at 11.0 µM 35% | [5]; at 1.2 µM 0% | [5]; at 3.7 µM 3% | [5]; [17] 35% | [5]; at 11.0 µM 8% | [6]; at 1.2 µM -27% | [6]; at 3.7 µM -21% | [6]; at 11.0 µM -3% | [7]; [17] -16% | [8]; at 1.2 µM -1% | [8]; at 3.7 µM 3% | [8]; at 11.0 µM -5% | [8]; at 33.0 µM 41% | [9]; [17] 36% | [10]; at 1.2 µM 12% | [10]; at 3.7 µM 20% | [10]; [17] -17% | [10]; at 11.0 µM 35% | [12]; at 1.2 µM -38% | [12]; at 3.7 µM -12% | [12]; at 11.0 µM 43% | [16]; at 1.2 µM -8% | [16]; at 3.7 µM -5% | [16]; at 11.0 µM 51% | [13]; [17] 24% | [14]; at 1.2 µM 2% | [14]; at 3.7 µM 15% | [14]; at 11.0 µM 45%
active: [15]; at 33.0 µM 72% | [15]; at 100.0 µM 92% | [2]; at 100.0 µM 83% | [3]; at 33.0 µM 97% | [3]; at 100.0 µM 98% | [4]; at 33.0 µM 90% | [4]; [18] 90% | [4]; at 50.0 µM 91.7% | [4]; at 100.0 µM 96% | [5]; at 33.0 µM 92% | [5]; [18] 96% | [5]; at 50.0 µM 91.5% | [5]; at 100.0 µM 98% | [6]; at 33.0 µM 94% | [6]; at 100.0 µM 97% | [7]; [18] 97% | [8]; at 100.0 µM 97% | [9]; [18] 82% | [10]; at 33.0 µM 87% | [10]; [18] 92% | [10]; at 100.0 µM 96% | [12]; at 33.0 µM 95% | [12]; at 100.0 µM 96% | [16]; at 33.0 µM 95% | [16]; at 100.0 µM 96% | [13]; [18] 96% | [13]; at 50.0 µM 90.2% | [14]; at 33.0 µM 91% | [14]; at 100.0 µM 94%
